This is part of a sample that, as a whole, favours compounds with a hit. Of some 83,000 tested, about 20% had one in any assay.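 Interpretation: 100, growth as untreated; towards 0, rising growth inhibition; 0, no net growth; 0 to -100, cell death. Compounds scoring below 10 were considered active.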 Active and inactive are the calls of the source.
Key:
Assay in all cases: NCI-60 one-dose screen, 48 h (100 = growth as untreated, 0 = no growth, -100 = all killed)
Conditions in all cases: 10 µM unless noted
DU-145 prostate = tested on: DU-145 prostate
K-562 leukemia = tested on: K-562 leukemia
MALME-3M melanoma = tested on: MALME-3M melanoma
MDA-MB-231 breast = tested on: MDA-MB-231 breast
RXF 393 renal = tested on: RXF 393 renal
SF-268 CNS = tested on: SF-268 CNS
SF-295 CNS = tested on: SF-295 CNS
SF-539 CNS = tested on: SF-539 CNS
UACC-257 melanoma = tested on: UACC-257 melanoma
M14 melanoma = tested on: M14 melanoma
HCT-15 colon = tested on: HCT-15 colon
HT29 colon = tested on: HT29 colon
SNB-75 CNS = tested on: SNB-75 CNS
SNB-19 CNS = tested on: SNB-19 CNS
U251 CNS = tested on: U251 CNS
PC-3 prostate = tested on: PC-3 prostate
UACC-62 melanoma = tested on: UACC-62 melanoma
LOX IMVI melanoma = tested on: LOX IMVI melanoma
SK-MEL-28 melanoma = tested on: SK-MEL-28 melanoma
SK-MEL-5 melanoma = tested on: SK-MEL-5 melanoma

Measured: growth

c1ccc(-c2nc([P+](c3ccccc3)(c3ccccc3)c3ccccc3)c(N3CCOCC3)o2)cc1
inactive: DU-145 prostate 18.6% | K-562 leukemia 10.4% | SF-268 CNS 18.3% | HCT-15 colon 79.3% | U251 CNS 10.1% | SK-MEL-28 melanoma 21.9%
active: MALME-3M melanoma 4.6% | MDA-MB-231 breast -14.8% | RXF 393 renal -4.62% | SF-295 CNS 0.0601% | SF-539 CNS 6.52% | UACC-257 melanoma -9.47% | M14 melanoma 4.76% | HT29 colon 0.225% | SNB-75 CNS 1.4% | SNB-19 CNS 8.73% | PC-3 prostate 6.1% | UACC-62 melanoma -37.1% | LOX IMVI melanoma 4.66%

CC/C=C\C/C=C\C[C@H](O)C/C=C1/C(=O)C=C[C@@H]1C/C=C\CCCC(=O)O
active: U251 CNS -27.9% | UACC-62 melanoma -43.4% | LOX IMVI melanoma -10.1%
inactive: DU-145 prostate 35.4% | K-562 leukemia 10.5% | MALME-3M melanoma 47% | MDA-MB-231 breast 25.6% | RXF 393 renal 68.5% | SF-268 CNS 53.9% | SF-295 CNS 86.2% | SF-539 CNS 32.7% | UACC-257 melanoma 31.3% | M14 melanoma 14.3% | HCT-15 colon 48% | HT29 colon 12.6% | SNB-75 CNS 80.7% | SNB-19 CNS 44.3% | PC-3 prostate 30.1% | SK-MEL-28 melanoma 17.5%

Cc1cc(C)c(-c2c(C)cc(C)cc2CBr)c(CBr)c1
inactive: DU-145 prostate 94.9% | K-562 leukemia 67.7% | MALME-3M melanoma 73.5% | MDA-MB-231 breast 97.9% | RXF 393 renal 14.8% | SF-268 CNS 74.2% | SF-295 CNS 84.7% | SF-539 CNS 96.4% | UACC-257 melanoma 73.9% | M14 melanoma 72.5% | HCT-15 colon 80.6% | HT29 colon 86.3% | SNB-75 CNS 92.3% | SNB-19 CNS 86.2% | U251 CNS 73% | PC-3 prostate 78.4% | UACC-62 melanoma 70.9% | LOX IMVI melanoma 53% | SK-MEL-28 melanoma 86.9%

COc1ccc(N=C(c2ccccc2)C2C(=O)c3ccccc3C2=O)cc1
inactive: DU-145 prostate 99.8% | K-562 leukemia 75.4% | MALME-3M melanoma 103% | MDA-MB-231 breast 103% | RXF 393 renal 72.1% | SF-268 CNS 97.7% | SF-295 CNS 67.2% | SF-539 CNS 72.3% | UACC-257 melanoma 93.8% | M14 melanoma 92% | HCT-15 colon 67% | HT29 colon 79.5% | SNB-75 CNS 76.3% | SNB-19 CNS 89.5% | U251 CNS 81.8% | PC-3 prostate 32.3% | UACC-62 melanoma 63% | LOX IMVI melanoma 75.4% | SK-MEL-28 melanoma 74.1%

Cc1ccc2nc3ccccc3c(NCc3ccccc3)c2c1
inactive: DU-145 prostate 35.8% | K-562 leukemia 10.9% | MALME-3M melanoma 55.2% | MDA-MB-231 breast 35.8% | SF-268 CNS 69% | SF-295 CNS 28.1% | SF-539 CNS 23.2% | UACC-257 melanoma 56.6% | M14 melanoma 45.6% | HCT-15 colon 18% | HT29 colon 11.6% | SNB-75 CNS 65% | SNB-19 CNS 31.8% | U251 CNS 37% | PC-3 prostate 29.7% | UACC-62 melanoma 56.4% | SK-MEL-28 melanoma 78%
active: RXF 393 renal 1.32% | LOX IMVI melanoma 9.08%

N[C@@H](CCCCNCC(=O)O)C(=O)O
inactive: DU-145 prostate 103% | K-562 leukemia 100% | MALME-3M melanoma 97.6% | MDA-MB-231 breast 89.1% | RXF 393 renal 108% | SF-268 CNS 102% | SF-295 CNS 100% | SF-539 CNS 92.7% | UACC-257 melanoma 101% | M14 melanoma 104% | HCT-15 colon 98.8% | HT29 colon 116% | SNB-75 CNS 84.1% | SNB-19 CNS 99.2% | U251 CNS 99.9% | PC-3 prostate 121% | UACC-62 melanoma 94.4% | LOX IMVI melanoma 100% | SK-MEL-28 melanoma 104%

CCOC(=O)c1c2c(n3ccc(NC(=O)OC(C)(C)C)cc13)C(=O)c1ncccc1C2=O
active: DU-145 prostate -30.2% | K-562 leukemia -23.9% | MALME-3M melanoma -21.6% | MDA-MB-231 breast 2.02% | RXF 393 renal -38.4% | SF-268 CNS -16.7% | SF-295 CNS -67.1% | SF-539 CNS -45.9% | UACC-257 melanoma -40.9% | M14 melanoma -55.8% | HCT-15 colon -69.5% | HT29 colon -50.9% | SNB-75 CNS -32.2% | SNB-19 CNS -54.4% | U251 CNS -80.8% | PC-3 prostate -1.36% | UACC-62 melanoma -75.8% | LOX IMVI melanoma -68.8% | SK-MEL-28 melanoma -18.4%

CC(C)Sc1nc(NNC(N)=S)c(C#N)c(-c2ccc(F)cc2)n1
inactive: DU-145 prostate 110% | K-562 leukemia 92.5% | MALME-3M melanoma 117% | MDA-MB-231 breast 98% | RXF 393 renal 101% | SF-268 CNS 101% | SF-295 CNS 93.7% | SF-539 CNS 91.7% | UACC-257 melanoma 101% | M14 melanoma 104% | HCT-15 colon 95.9% | HT29 colon 115% | SNB-75 CNS 62.6% | SNB-19 CNS 97% | U251 CNS 95% | PC-3 prostate 102% | UACC-62 melanoma 91.1% | LOX IMVI melanoma 98.6% | SK-MEL-28 melanoma 113%

N#Cc1c(-c2ccccn2)[nH]c(=S)[nH]c1=O
inactive: DU-145 prostate 105% | K-562 leukemia 97% | MALME-3M melanoma 108% | MDA-MB-231 breast 117% | RXF 393 renal 110% | SF-268 CNS 101% | SF-295 CNS 99.1% | SF-539 CNS 97.3% | UACC-257 melanoma 109% | M14 melanoma 97.6% | HCT-15 colon 96.7% | HT29 colon 96% | SNB-75 CNS 105% | SNB-19 CNS 126% | U251 CNS 99.8% | PC-3 prostate 103% | UACC-62 melanoma 118% | LOX IMVI melanoma 104% | SK-MEL-28 melanoma 112%

O=C(CCc1nnc(CN(c2ccccc2)c2ccccc2)o1)c1nc2ccccc2[nH]1
inactive: DU-145 prostate 104% | K-562 leukemia 76.3% | MALME-3M melanoma 94.3% | MDA-MB-231 breast 75.3% | RXF 393 renal 113% | SF-268 CNS 93.6% | SF-295 CNS 95.6% | SF-539 CNS 97.5% | UACC-257 melanoma 103% | M14 melanoma 102% | HCT-15 colon 97.4% | HT29 colon 93.4% | SNB-75 CNS 86.9% | SNB-19 CNS 92.7% | U251 CNS 94.9% | PC-3 prostate 76.3% | UACC-62 melanoma 69.4% | LOX IMVI melanoma 80.3% | SK-MEL-28 melanoma 112%

CN(Cc1cnc2nc(N)nc(N)c2n1)c1ccc(C(=O)N[C@@H](CCc2nn[nH]n2)c2nn[nH]n2)cc1
inactive: DU-145 prostate 32.8% | K-562 leukemia 18.1% | MALME-3M melanoma 68.9% | MDA-MB-231 breast 111% | RXF 393 renal 71.1% | SF-268 CNS 39% | SF-295 CNS 40.8% | SF-539 CNS 46.6% | UACC-257 melanoma 55.8% | M14 melanoma 29.8% | HCT-15 colon 25.2% | HT29 colon 27% | SNB-75 CNS 76.6% | SNB-19 CNS 53.4% | U251 CNS 50.6% | PC-3 prostate 32.6% | UACC-62 melanoma 21.5% | LOX IMVI melanoma 16.1% | SK-MEL-28 melanoma 103%

COc1ccc(C2=NN(C(=O)c3cc(OC)c(OC)c(OC)c3)C(c3ccc(Cl)cc3)C2)cc1OC (stereo not given)
inactive: MALME-3M melanoma 63.1% | MDA-MB-231 breast 47.6% | RXF 393 renal 22.6% | SF-268 CNS 37.6% | UACC-257 melanoma 54.5% | HT29 colon 15.2% | SNB-75 CNS 21.9% | SNB-19 CNS 29.1% | U251 CNS 24% | PC-3 prostate 26.5% | UACC-62 melanoma 31.1% | LOX IMVI melanoma 31.3% | SK-MEL-28 melanoma 46.1%
active: DU-145 prostate 7.23% | K-562 leukemia 4.27% | SF-295 CNS -4.6% | SF-539 CNS -3.19% | M14 melanoma 6.09% | HCT-15 colon 9.3%

Oc1c(CN2CCCC2)cc(COCc2ccc(Br)cc2)c2cccnc12
inactive: DU-145 prostate 22.7% | RXF 393 renal 20% | SF-268 CNS 10.8% | SF-295 CNS 13% | HT29 colon 55% | SNB-75 CNS 24.5% | SNB-19 CNS 23.2% | PC-3 prostate 14.4% | SK-MEL-28 melanoma 24.2%
active: K-562 leukemia 8.51% | MALME-3M melanoma -3.92% | MDA-MB-231 breast 5.06% | SF-539 CNS -23.5% | UACC-257 melanoma -29.5% | M14 melanoma -3.51% | HCT-15 colon -39.6% | U251 CNS -7.1% | SK-MEL-5 melanoma -15.1% | UACC-62 melanoma -22.4% | LOX IMVI melanoma -14.1%

COc1cc(CCC[P+](c2ccccc2)(c2ccccc2)c2ccccc2)cc2c1OCO2
inactive: DU-145 prostate 48.2% | K-562 leukemia 21.8% | MALME-3M melanoma 14.6% | MDA-MB-231 breast 29% | RXF 393 renal 76.3% | SF-268 CNS 26.1% | SF-295 CNS 68.6% | SF-539 CNS 43% | UACC-257 melanoma 17.4% | M14 melanoma 30.8% | HCT-15 colon 106% | HT29 colon 79.3% | SNB-75 CNS 12.7% | SNB-19 CNS 14.9% | U251 CNS 23.9% | PC-3 prostate 16.7% | LOX IMVI melanoma 32% | SK-MEL-28 melanoma 27.1%
active: UACC-62 melanoma -3.87%

COc1ccc(C2c3ccc4ccccc4c3Oc3nc(C)[nH]c(=O)c32)cc1 (stereo not given)
inactive: DU-145 prostate 114% | K-562 leukemia 90.6% | MALME-3M melanoma 97% | MDA-MB-231 breast 93.6% | RXF 393 renal 108% | SF-268 CNS 94.3% | SF-295 CNS 105% | SF-539 CNS 96.8% | UACC-257 melanoma 111% | M14 melanoma 95.7% | HCT-15 colon 99.6% | HT29 colon 142% | SNB-75 CNS 76.8% | SNB-19 CNS 94.7% | U251 CNS 103% | PC-3 prostate 96% | UACC-62 melanoma 94.5% | LOX IMVI melanoma 88.8% | SK-MEL-28 melanoma 98.7%

NC(N)=Nc1nc2ccccc2n2c1nc1ccccc12
inactive: DU-145 prostate 33.3% | K-562 leukemia 17.9% | MALME-3M melanoma 35.6% | MDA-MB-231 breast 53.2% | RXF 393 renal 35% | SF-268 CNS 28.5% | SF-295 CNS 24.2% | SF-539 CNS 50.3% | UACC-257 melanoma 60.3% | M14 melanoma 42.6% | HCT-15 colon 25.9% | HT29 colon 18.2% | SNB-75 CNS 43.7% | SNB-19 CNS 38.8% | U251 CNS 27.8% | PC-3 prostate 48.5% | UACC-62 melanoma 40.7% | LOX IMVI melanoma 20.6% | SK-MEL-28 melanoma 82.3%
